FBW7 activator = activators of human E3 ligase FBW7; Q969H0; AlphaScreen FBW7–phospho-cyclin E peptide binding, activator screen; normalized activity (activation), % at 26.1 µM; 650,000 tested, 0.13% active; AID 1259310; in the data active means normalized activity above about 1.9%;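 further: purified mutant Fbw7 with reduced substrate affinity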
Target sequence (Q969H0 whole entry, looked up): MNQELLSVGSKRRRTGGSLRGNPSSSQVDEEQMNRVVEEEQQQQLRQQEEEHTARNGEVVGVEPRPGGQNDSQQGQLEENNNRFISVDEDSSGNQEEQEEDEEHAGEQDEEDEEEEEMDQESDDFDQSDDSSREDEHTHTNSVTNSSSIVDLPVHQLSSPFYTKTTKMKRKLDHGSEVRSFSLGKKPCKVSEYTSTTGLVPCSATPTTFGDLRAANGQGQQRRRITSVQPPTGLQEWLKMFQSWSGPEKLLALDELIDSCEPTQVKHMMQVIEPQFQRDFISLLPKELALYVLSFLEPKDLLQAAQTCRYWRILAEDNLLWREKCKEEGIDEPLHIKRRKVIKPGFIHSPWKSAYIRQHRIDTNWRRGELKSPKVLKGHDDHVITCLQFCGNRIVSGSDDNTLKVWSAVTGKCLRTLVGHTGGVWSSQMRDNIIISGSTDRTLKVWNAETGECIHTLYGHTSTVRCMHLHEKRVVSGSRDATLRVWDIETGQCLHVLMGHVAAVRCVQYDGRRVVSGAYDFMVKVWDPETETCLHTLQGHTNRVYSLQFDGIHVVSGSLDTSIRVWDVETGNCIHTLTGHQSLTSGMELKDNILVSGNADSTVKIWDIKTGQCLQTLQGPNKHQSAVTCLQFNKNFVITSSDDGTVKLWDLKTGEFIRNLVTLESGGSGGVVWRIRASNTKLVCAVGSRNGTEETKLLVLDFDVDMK
GPR151 activ = activates the human receptor GPR151 | PathHunter beta-arrestin GPR151 cells, luminescence | activation, % at 11.2 µM | 650,000 tested, 1% active; in the data active means activation above about 4.9%
MITF inh = human MITF inhibition, primary screen | 650,000 tested, 0.91% active | inhibition, % at 2.6 µM | O75030 | AID 1259374 | AlphaScreen MITF homodimerization, bead proximity signal; in the data active means inhibition above about 50%
TEAD-YAP block = TEAD-YAP interaction inhibition | HEK-TIYL cells, TEAD-Gal4/YAP UAS-luciferase luminescence | inhibition, % at 9.12 µM | 640,000 tested, 1.4% active | AID 1259422; in the data active means inhibition above about 32%
GPR151 confirm = human GPR151 activation, confirmation screen; shares compounds with GPR151 activ; 6,700 tested, under 10 active; activation, % at 11.2 µM; AID 1508609; GPR151 PathHunter beta-arrestin cells, luminescence, 90 min; % of EA-reagent control over plate median;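 active means mean percent activation across replicates above the confirmation screen cutoff of 4.91%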
GPR119 ag = counter-screen for GPR151 activators: effect on human GPR119; 6,700 tested, 0.3% active; shares compounds with GPR151 activ; GPR119 PathHunter beta-arrestin cells, luminescence, 90 min; 0 = compound-well median, 100 = enzyme-acceptor control; activation, % at 11.2 µM; AID 1508611;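 active means mean percent activation in the counterscreen above 29.09%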;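 further: counterscreen on off-target GPR119 to flag nonselective hits from the GPR151 activator screen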
Numbers stand for hits; - = inactive; . = not tested or not shown; ! = a repeat was not active. Compounds with a hit are over-represented: about 3.4% of the library has one in this group of screens.

SMILES	FBW7 activator	GPR151 activ	MITF inh	TEAD-YAP block	GPR151 confirm	GPR119 ag
CCN(CC)S(=O)(=O)c1ccc(N/N=C/c2ccc(O)cc2)nc1	-	5.7	-	-	-	-
CN(C)c1cccc(Nc2nc(N)c3ncn(-c4ccsc4)c3n2)c1	-	-	-	-	.	.
CCOc1ccc(-n2nc(C(=O)NCc3ccc(F)cc3)c3ccccc3c2=O)cc1	-	6.4	-	-	-	-
CN(C)CCCOc1nn(Cc2ccccc2)c2ccccc12	-	6.2!	-	-	-	-
COc1ccc(OC)c(NC(=O)CSc2nc3n[nH]c(C)c3c(=N)n2-c2cc(Cl)ccc2C)c1	-	12	-	-	-	-
CS(=O)(=O)N1CCN(c2ccc([N+](=O)[O-])cc2)CC1	-	-	-	-	.	.
CC1=CC(C)C(CNCCN2CCNCC2)C(C)C1 (stereo unspecified)	-	4.9	-	-	-	-
CC(=O)c1cccc(-c2nc(C(=O)NC3CCN(Cc4ccccc4)CC3)cs2)c1	-	9.9	-	-	-	-
O=C(N/N=C/c1cccc(O)c1O)c1nn(Cc2ccccc2)c(=O)c2ccccc12	-	-	-	-	.	.
Cc1ccc(-c2cnc3c(N4CCN(CCO)CC4)nccn23)cc1	-	-	-	-	.	.
Cc1ccc(-n2cnc3cc(C(=O)NCc4ccc(F)cc4)ccc32)cc1Cl	-	5.9	-	-	-	-
O=C1/C(=C\c2cccc([N+](=O)[O-])c2)SC(=S)N1N1C(=O)c2ccccc2C1=O	-	5.0	-	-	-	-
CCOc1ccc(CN2CCC(C(=O)NC(C)(C)C)CC2)cc1	-	-	-	-	.	.
COCCNC(=S)N1CCN(c2ccc(OC)cc2)CC1	-	-	-	-	.	.
O=C(CN1C(=O)COc2cc(S(=O)(=O)N3CCCC3)ccc21)NC1CCCCCCC1	-	7.1	-	-	-	-
Nc1ccc(S(=O)(=O)NNC(=O)C(=O)NNc2ccccn2)cc1	-	-	-	-	.	.
COC(=O)c1ccc(NS(=O)(=O)c2ccc(OC)cc2)cc1	-	-	-	-	.	.
O=C(NCc1cccs1)C1(c2ccccc2)CC1	-	8.6	-	-	-	-
CC(NC(=O)Nc1ccc(S(N)(=O)=O)cc1)(C(F)(F)F)C(F)(F)F	-	4.9	-	-	-	-
COc1ccc(-c2nc(NCCN(C(C)C)C(C)C)nc(OC)n2)cn1	-	6.1	-	-	-	-
O=S(=O)(c1cccs1)N(Cc1ccco1)C1CCN(CCc2cccs2)CC1	-	7.5	-	-	-	-
CCN(CC)S(=O)(=O)c1ccc(Cl)c(C(=O)Oc2ccc(C=O)cc2OC)c1	-	-	-	-	.	.
CC(=O)Nc1ccc(NC(=O)/C=C\C(=O)O)cc1	-	-	-	-	.	.
O=C(CSCc1c(Cl)cccc1Cl)N1CCCCC1	-	6.1	-	-	-	-
O=C(NCc1nc2ccccc2[nH]1)c1ccc2nc(Nc3ccc4ncccc4c3)sc2c1	-	6.3	-	-	-	-
SMILES	FBW7 activator	GPR151 activ	MITF inh	TEAD-YAP block	GPR151 confirm	GPR119 ag
O=C(Cc1ccc(Cl)cc1Cl)N1CCN(c2ccc(O)cc2)CC1	-	5.2	-	-	-	-
O=C(O)CCC(=O)Nc1ccc(Br)cc1	-	-	-	-	.	.
CC(=O)c1cccc(NC(=O)COc2ccc(S(=O)(=O)Nc3ccccc3)cc2)c1	-	-	-	-	.	.
CCOC(=O)C1=C(C)NC2=C(C(=O)CC(c3ccc(OC)cc3)C2)C1c1ccccc1OC(C)C (stereo unspecified)	-	-	-	-	.	.
CC(CCc1ccccc1)NC(=O)Cn1c(CO)nc2ccccc21 (stereo unspecified)	-	6.2	-	-	-	-
CCC(C)c1ccccc1OCCCNCCOC (stereo unspecified)	-	-	-	-	.	.
Cc1nc2cnc(-c3ccc(O)cc3)cn2c1NC(=O)CC1CCOCC1	-	12	-	-	-	-
Nc1ccccc1S(=O)(=O)NCC(=O)O	-	-	-	-	.	.
COc1cc(/C=c2\sc3nc(=O)c(C)nn3c2=O)ccc1OC(C)=O	-	14	-	-	-	-
CCS(=O)(=O)N1CCN(S(=O)(=O)c2ccccc2[N+](=O)[O-])CC1	-	-	-	-	.	.
O=C(COc1ccccc1)Nc1ccccc1NC(=O)COc1ccccc1	-	5.8	-	-	-	-
COc1ccc(-c2cc(C(F)(F)F)n3ncc(C(=O)Nc4ccc(C)c(C)c4)c3n2)cc1OC	-	-	-	-	.	.
NC(=O)c1cc2cc(Br)ccc2oc1=Nc1ccc(F)cc1F	-	6.9	-	-	-	-
O=C(Nc1ccc(S(=O)(=O)Nc2nccs2)cc1)C(Cl)Cl	-	-	-	-	.	.
CC(=O)O[C@H]1CC[C@@]2(C)C(C[C@@H](OC(C)=O)[C@@]3(C)C4=CC(=O)O[C@@H](c5ccoc5)[C@]4(C)CCC23)C1(C)C (stereo partly specified)	-	6.5!	-	-	-	-
COc1ccc(-c2nc3n(n2)C(c2cc(OC)ccc2OC)C(C(N)=O)=C(C)N3)cc1 (stereo unspecified)	-	-	-	-	.	.
C/C(=N\Nc1nc2ccccc2[nH]1)c1cccnc1	-	-	-	-	.	.
CN1CCN(CCOCCOc2ccccc2Br)CC1	-	-	-	-	.	.
O=C1NC(=Nc2ccccc2Cl)S/C1=C/c1ccc(-c2ccc(Cl)c([N+](=O)[O-])c2)o1	-	-	-	-	.	.
CCCCNC(=S)NNC(=O)C(=O)NNC(=S)NCCCC	-	6.4	-	-	-	-
Cn1ccnc1SCc1cc(=O)c(OC(=O)c2ccccc2[N+](=O)[O-])co1	-	5.8	-	-	-	-
COc1ccc(CNc2nc3ccccc3n2CCN2CCOCC2)cc1OC	-	10.0	-	-	-	-
COc1cc(S(=O)(=O)N2CCN(c3ccc(C)c(C)c3)CC2)ccc1F	-	5.9	-	-	-	-
N#Cc1cccc(S(=O)(=O)Nc2ccccc2F)c1	-	-	-	-	.	.
O=c1[nH]c2nc(-c3ccc(N4CCOCC4)cc3)cnc2n1C1CCCCC1	-	-	-	-	.	.
CCCOc1ccccc1NC(=O)COc1ccc(C#N)cc1	-	12	-	-	-	-
COc1cccc(NC(=O)c2cc3c(=O)n4ccccc4nc3n(CC(C)C)c2=N)c1	-	5.0	-	-	-	-
